# In the library only some 1.4% were active in any assay of this set; here they are far more common.
# EP2 antag – blocks the human prostaglandin E2 receptor EP2 | P43116 | C6 glioma cells expressing human EP2, cAMP TR-FRET; cells stimulated with saturating PGE2 | inhibition, % at 25 µM | 0.52% of 260,000 active | AID 1422;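 active means percent inhibition above 40 after rounding to a whole number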;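 further: rat C6 glioma host cells with rolipram phosphodiesterase inhibitor present; the protocol text gives 20 µM as final concentration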
# Pf gametocyte – P. falciparum stage V gametocyte viability inhibition; inhibition, % at 10.9 µM; AID 743093; P. falciparum stage V gametocytes, ATP luminescence, 24 h; 0.065% of 150,000 active;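 active means inhibition above the mean plus 3 SD of compounds within the control limits, set per campaign, cut at about 38% in these data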;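 further: 0% = DMSO wells and 100% = medium only without gametocytes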
# Furin inhibitor – human furin inhibition; P09958; inhibition, % at 20 µM or 30 µM; 0.061% of 220,000 active; purified furin, fluorogenic substrate cleavage; in the data active means inhibition above about 25%
# Target sequence (P09958 108-714 limits assumed): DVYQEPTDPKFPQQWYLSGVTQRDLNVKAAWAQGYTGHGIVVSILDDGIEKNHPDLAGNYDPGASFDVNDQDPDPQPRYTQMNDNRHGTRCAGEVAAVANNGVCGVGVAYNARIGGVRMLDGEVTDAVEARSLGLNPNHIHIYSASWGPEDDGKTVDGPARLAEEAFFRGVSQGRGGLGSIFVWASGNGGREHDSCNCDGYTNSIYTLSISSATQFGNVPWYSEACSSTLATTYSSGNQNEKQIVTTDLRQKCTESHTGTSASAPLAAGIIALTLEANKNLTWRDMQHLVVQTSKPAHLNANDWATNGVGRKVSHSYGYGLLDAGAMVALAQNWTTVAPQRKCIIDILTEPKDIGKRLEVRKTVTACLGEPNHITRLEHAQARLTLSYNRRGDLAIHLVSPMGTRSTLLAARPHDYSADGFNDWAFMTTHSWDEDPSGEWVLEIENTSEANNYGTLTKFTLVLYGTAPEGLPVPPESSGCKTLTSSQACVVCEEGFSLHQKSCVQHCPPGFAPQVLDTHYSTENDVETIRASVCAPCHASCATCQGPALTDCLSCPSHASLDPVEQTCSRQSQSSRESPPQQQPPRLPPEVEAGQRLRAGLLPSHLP
# EP2 modulator – modulators of human EP2 prostaglandin E2 receptor | 0.83% of 260,000 active | EP2-expressing cells, cAMP HTRF FRET, PGE2 co-stimulation | P43116 | AID 940 | induction, % at 25 µM;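 active means compounds whose cAMP rise, as percent of the full-agonist control response, exceeds 60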;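 further: rat C6 glioma line stably carrying human EP2 under a CMV promoter; the protocol text gives 20 µM as final concentration; 100% = response of wells given 1 µM PGE2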
# HSV replic up – HSV replication enhancement; HSV replication augmentation in cells, fold increase; maximum fold increase; 0.005% of 220,000 active; AID 1956; in the data active means maximum fold increase above about 1.5; tested in PC3 cells
# An asterisk follows results filed as active; i = inactive; . = not tested or not shown; ! = a repeat was not active.
SMILES,EP2 antag,Pf gametocyte,Furin inhibitor,EP2 modulator,HSV replic up
COC(=O)c1sc(-c2ccc(Cl)cc2)cc1NC(=O)c1ccccc1C(=O)O,53*,1,-1,-18,i
C/C(=N\NC(=O)CSc1nc2nc(C)cc(C)n2n1)c1ccccc1,128*,.,-13,7,i
CCSc1nc(C)nc2sc(C)c(C)c12,6,-11,-28,69*,i
Cc1ccc(C)c(Cn2nnc3c(=O)[nH]c(C4CCCN(C(=O)C(C)(C)C)C4)nc32)c1 (centres undefined),11,.,.,3,.
O=C(c1ccc2c(c1)OCO2)C1CCCN(C(=O)Nc2ccc(F)cc2F)C1 (centres undefined),13,-4,-17,-106,i
Cc1ccc(NC(=O)Cn2c(O)c(N=NC(=O)c3ccncc3)c3ccccc32)cc1,8,.,-31,-2,i
S=c1nc(Cc2ccc(Cl)cc2)[nH]c2ccccc12,3,10,-22,19,i
c1ccc(Cn2c(-c3cncs3)nc3ccccc32)cc1,3,7,-20,32,i
COC(=O)c1ccccc1NC(=O)C12CC3CC(C1)CC(n1cnc(Cl)n1)(C3)C2,12,.,-21,62*,i
O=C(Cc1ccc([N+](=O)[O-])cc1)N1N=C2CCCCC2C1(O)C(F)(F)F (centres undefined),3,-28,1,72*,i
CC1Oc2ccccc2C=C1/C=N/NC(=O)c1ccncc1 (centres undefined),7,3,-3,-29,i
CCCCC(CC)CN=C(N)NC(N)=NCCCCCCN=C(N)NC(N)=NCC(CC)CCCC (centres undefined),71*,.,.,-15,.
CCn1c(=O)c(C(=O)NCCCl)c(O)c2ccccc21,9,.,.,-8,.
Cc1cc(Cc2c(C)c(C)c(Cc3cc(C)cc(C(C)(C)C)c3O)c(C)c2C)c(O)c(C(C)(C)C)c1,55*,.,.,16,.
Nc1ccc(-c2ccc(Nc3cc(S(=O)(=O)O)c(N)c4c3C(=O)c3ccccc3C4=O)cc2)c(S(=O)(=O)O)c1,55*,.,.,-3,.
O=C(Nc1cccc(Cn2cccn2)c1)c1cc2c(s1)CCCC2,3,.,26*,-14,i
CN1/C(=C/c2cccc[n+]2CCO)Sc2ccccc21,.,-4,.,.,.
CC(=O)Nc1cc(-c2ccccc2)nn1Cc1ccc(Cl)cc1,12,.,-18,-39,i
CN(C)c1ccc(C(=C2C=CC(=[N+](C)C)C=C2)c2ccc(N(C)C)cc2)cc1,29,.,.,-73,.
O=[N+]([O-])c1ccc(C2=Nn3c(nnc3-c3ccc(Cl)cc3)SC2)o1,73*,.,.,-31,.
Cc1nc2scc(-c3cccs3)c2c(=O)n1-n1cccc1,14,.,-13,34,i
CC1(C)CC(=O)C(C=Nc2cccc(/N=C/C3=C(O)CC(C)(C)CC3=O)n2)=C(O)C1,.,.,-1,14,.
CCCCC(=O)Nc1ccc(C(=O)NCc2ccncc2)cc1,2,-1,-25,3,i
CCCC1C(=O)N(c2ccccc2)C1c1ccccc1 (centres undefined),-3,.,-16,64*,i
CCc1cc(C(c2ccccn2)N2CCN(C)CC2)c(NC(=O)c2ccccc2)s1 (centres undefined),3,13,25*,13,.
SMILES,EP2 antag,Pf gametocyte,Furin inhibitor,EP2 modulator,HSV replic up
CCNc1nc(NCC)nc(SCCOC(=O)c2ccccc2)n1,6,.,-11,63*,i
Cc1cc(C(F)F)n2nc(C(=O)Nc3sc4c(c3C(=O)OC(C)C)CCCC4)nc2n1,13,.,.,67*,.
Cc1cc(C)cc(NCC(=O)Nc2c(C)cccc2C)c1,5,22,-4,28,i
Cc1ccc(N2C(=O)c3ccccc3C2=O)cc1,9,12,-28,10,i
Cc1ccc(Cl)cc1NC(C#N)c1ccccc1 (centres undefined),11,7,-16,63*,i
CC(=O)c1sc(-c2ccccc2)cc1NS(=O)(=O)c1ccc(C)cc1,74*,27,-13,-9,i
O=C(/C=C/c1ccco1)Nc1ccc(N2CCCC2)cc1,6,-19,-11,-20,i
O=Cc1cccc(OC(=O)c2ccc(Cl)cc2Cl)c1,7,.,-16,64*,i
C[N+](C)(C)CCC(=O)c1cccc2ccccc12,106*,.,.,-11,.
Cc1cc(C(C)(C)C)oc1C(=O)NCCCNC(=O)c1oc(C(C)(C)C)cc1C,7,.,-8,61*!,i
Cc1ccc(O)c(C(=O)/C=C/c2ccc3c(c2)OCCCO3)c1,3,-8,-16,5,i
CCOC(=O)c1sc2ccccc2c1NC(=O)c1coc2ccccc2c1=O,5,-23,-19,21,i
Cc1cc(Nc2ccc(N=Nc3ccc(O)c4ncccc34)cc2)nc(C)n1,45*,.,.,17,.
CCCn1nnc(NC(=O)c2sc3ccccc3c2Cl)n1,64*,.,-27,8,i
O=C(c1ccco1)N(Cc1ccco1)c1nc(-c2ccccc2)cs1,10,.,.,78*,.
O=C1CCCN1c1ccc(S(=O)(=O)Cl)cc1,11,.,.,22,.
COc1ccc2c(c1)sc1nc(=O)ccn12,.,-8,.,.,.
COc1ccc(C(=O)NC(=S)Nc2ccc(S(=O)(=O)Nc3nccs3)cc2)cc1,49*,.,.,-121,.
CCC1(C)Cc2ccccc2-c2nc3n(c(=O)c21)CC(C(=O)O)S3 (centres undefined),16,-11,-7,3,i
C=CCn1c(-c2ccccc2)ccc(C#N)c1=O,4,.,-16,64*,i
CN(c1cccc(NC(=O)CN(c2ccc(Cl)c(Cl)c2)S(=O)(=O)c2ccccc2)c1)S(C)(=O)=O,7,-2,-24,-3,i
COCCN1C=C(C(=O)OC)C(c2ccc3c(c2)OCO3)C(C(=O)OC)=C1,7,.,-6,5,i
O=C(O)[C@H](Cc1ccccc1)N1C(=O)c2ccccc2C1=O,13,.,.,24,.
COC(=O)c1nn(-c2ccccc2)c(Cl)c1/C=N/OCc1c(Cl)cccc1Cl,.,5,.,.,.
CCCCNc1nc(NC)nc(Cl)c1SC,5,9,-24,63*,i
SMILES,EP2 antag,Pf gametocyte,Furin inhibitor,EP2 modulator,HSV replic up
CCCn1c(=S)[nH]c2cc(C(=O)N3CCc4ccccc4C3)ccc2c1=O,5,47*,-9,-15,i
O=C(c1cccc(Cl)c1)N1N=C(C(F)(F)F)CC1(O)C1CCCCC1 (centres undefined),11,.,.,85*,.
CCOc1ccc2c(C)cc(=O)oc2c1OCC,7,.,-13,45,i
CCOc1ccc(NC(=S)NC(=O)/C=C/c2ccc(C)cc2)c([N+](=O)[O-])c1,.,.,-12,-12,.
Cc1cc(C)c(Nc2cc(S(=O)(=O)O)c(N)c3c2C(=O)c2ccccc2C3=O)c(C)c1,16,20,-10,30,i
CCC(c1nnnn1CCc1ccccc1)N(Cc1ccco1)Cc1cc2cc(C)cc(C)c2[nH]c1=O (centres undefined),4,2,-4,.,i
Cn1c(=S)[nH]c2scc(-c3cccs3)c2c1=O,78*,.,-10,-25,i
CCN(CC)S(=O)(=O)c1ccc(OC)c(NC(=O)COc2ccc3c(C)cc(=O)oc3c2)c1,67*,.,-17,10,i
